# Shiga inhibitor: inhibitors of Shiga toxin in Vero cells | Vero cells, Shiga toxin protein synthesis inhibition reporter | inhibition, % at 38.7 µM | 9.2% of 290,000 active | AID 2315; in the data active means inhibition mostly above about 28%, no sharp cut-off; inactive means mostly below about 43%
# AMA1-RON2 inh: inhibitors of Plasmodium falciparum AMA1-RON2 interaction | AlphaScreen AMA1-biotinylated RON2 peptide binding | Potency, µM (titrated, usually from 58.2 µM), usual class: inhibitors | 0.2% of 360,000 active | AID 720542; further: nearly all actives have a fitted effect of over 45% in size
#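 AMA1 (3D7) with his tag at 25 nM final met compounds first, then biotinylated RON2 peptide at 25 nM; detection used donor plus acceptor beads, 10 µg/mL apiece, read by AlphaScreen after 30 min at room temperature.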
# Pf growth 48h: P. falciparum growth inhibition at 48 hours (one generation); P. falciparum luciferase growth in erythrocytes, 48 h; Potency, µM (series often up to 28.7 µM), most hits filed as inhibitors; 5.9% of 310,000 active; AID 504832
#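 Here the parasites carry a stable luciferase gene and grow inside erythrocytes in Albumax-based RPMI medium with compound for one erythrocytic cycle. Activity is scored as loss of luminescent signal.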
# Pf growth 96h: P. falciparum growth inhibition at 96 hours. 6.9% of 320,000 active. P. falciparum luciferase reporter growth, 96 h. Potency, µM (highest dose often 28.7 µM), most hits filed as inhibitors
#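 Compounds incubated with erythrocytes infected by luciferase-expressing P. falciparum (2% hematocrit, 0.05% parasitemia final) for 96 hours, 37 C in 5% CO2. Growth inhibition scored as decreased luciferase luminescence.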
# Cycloheximide cs: affects cycloheximide protein synthesis inhibition readout, counter-screen. max response, %. AID 2314. 12% of 300,000 active. cell reporter, cycloheximide protein synthesis inhibition counterscreen; in the data active means max response mostly above about 13%, no sharp cut-off; inactive means mostly below about 14%; further: read at 38.3 µM for the half of the compounds with a filed dose
# HCV inhibitor: blocks hepatitis C virus; Huh7.5.1 HCVcc-Cre infection, luciferase reporter, 44 h; Potency, µM (titrated, usually from 41.8 µM), most hits filed as inhibitors; 3.4% of 340,000 active; AID 651820
#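 Cells seeded at 1,000/well and cultured 4 h, then compounds added followed by HCVcc-Cre virus (~0.5 moi). After 44 h further culture, luciferase substrate was added, plates held 15 min at room temperature, and luminescence read for 15 sec.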
# A number is an active result; . = inactive; ? = inconclusive; / = not tested or not shown; [ ] = dose if it differs, or a comment. Sampled rows, rich in hits. Any-hit rate of the full collection: about 21%. Unless noted, the call rests on the fitted dose curve; in most records, active means well fitted curve in the direction sought with a large enough effect; inconclusive means small, poorly fitted or top-dose-only effect, or another doubt; inactive means no such curve, though single readings can be large; an effect the other way counts as inactive or inconclusive.
SMILES,Shiga inhibitor,AMA1-RON2 inh,Pf growth 48h,Pf growth 96h,Cycloheximide cs,HCV inhibitor
OC[C@@H]1CN(Cc2ccc3c(c2)OCO3)C[C@H](n2cnc3c(NC4CCC4)ncnc32)O1,/,.,/,/,/,/
Cc1c(Br)cccc1NC(=O)C1(C)CCN1CCc1ccccc1 (stereo unspecified),/,.,/,/,/,/
O=C(Nc1nc2ccccc2[nH]1)C1CCN(S(=O)(=O)c2cccs2)CC1,.,.,/,.,13.8,.
COc1ccc(CC(=O)N/N=C(\C)CC(=O)Nc2ccc(N(C)C)cc2)cc1,.,.,?,.,.,.
Cc1ccc(NC(=O)COC(=O)Cn2nc(C)c([N+](=O)[O-])c2C)c([N+](=O)[O-])c1,.,.,.,.,28.0,.
Cc1ccccc1C#N,/,.,.,.,/,.
Cc1ccc(C(=O)C(C(=O)/C=C/c2ccccc2)=C2SCCCS2)cc1,.,.,5.22µM,9.28µM,20.2,?
O=C(CCSc1ccccc1)NC1CCCC1,.,.,.,.,28,.
CCOC(=O)C1CCN(C(=O)c2cc(COc3ccc(OC)c4ccccc34)on2)CC1,82,.,.,.,43,.
COc1ccc(C(=O)CCC(C)(C)[N+](=O)[O-])cc1,.,.,?,.,32.3,.
Cc1c(NC(=O)c2cccc(NC(=O)Cc3ccc(F)cc3)c2)c(=O)n(-c2ccccc2)n1C,/,.[11.6 µM],.,?,/,.
CC(C)C[C@H]1C(=O)N2CCC[C@H]2[C@]2(O)O[C@](NC(=O)[C@@H]3C=C4c5cccc6[nH]cc(c56)C[C@H]4N(C)C3)(C(C)C)C(=O)N12,/,.,2.9µM,3.7µM,/,?
C=C1c2ccccc2O[C@H](C(=O)OCC)[C@@H]1CC(C)(C)c1ccccc1,.,/,/,/,.,/
COc1ccc(NC(=O)CSc2nc3c(c(=O)n2C)SCC3)cc1OC,.,.,.,.,.,.
CNc1cc(C(=O)Nc2cccc(OCc3ccccc3)c2)ncn1,/,.,/,/,/,/
COc1cccc(NC(=O)CSc2ccccn2)c1,69.5,.,.,.,61.5,.
Cc1ccc(C(=O)C=CC=Cc2ccccc2)cc1,/,.,/,/,/,/
CCCc1cc(C(=O)NCc2ccc(OC)cc2)no1,76.7,.,/,.,21.0,.
O=C1C2CCCCN2C(=O)N1CCN1CCN(c2cccc(Cl)c2)CC1 (stereo unspecified),/,.,/,/,/,.
COc1cccc(-c2csc(N3CCN(C(=O)Nc4ccc(Cl)cc4)CC3)n2)c1,45,.,?,.,28,11µM
O=C(CSc1nc2ccccc2c(=O)n1CCCN1CCOCC1)NC12CC3CC(CC(C3)C1)C2,.,.,10µM,?,.,.
O=C(Nc1ccccn1)C1CCN(S(=O)(=O)c2cccs2)CC1,.,.,.,.,.,.
O=C(Nc1ccccc1N1CCCC1)C1CCN(S(=O)(=O)c2ccccc2)CC1,/,.,.,.,/,.[8.37 µM]
CCOC(=O)c1cccc(NC(=O)CC2Oc3ccccc3NC2=O)c1 (stereo unspecified),.,.,.,.,.,.
O=C(NC1CCCC1)C(c1ccncc1)N(C(=O)c1csnn1)c1ccccc1 (stereo unspecified),.,.,.,5.86µM,.,.
SMILES,Shiga inhibitor,AMA1-RON2 inh,Pf growth 48h,Pf growth 96h,Cycloheximide cs,HCV inhibitor
COCCn1nc2cc(C(=O)NCC34CC5CC(CC(C5)C3)C4)ccc2c1OC,.,.,?,.,.,.
CCC1CCCCN1CCCNC(=O)Cn1ncn2nc(-c3ccc(OC)cc3)cc2c1=O (stereo unspecified),55,.,.,?,29,?
COC(=O)C1=C(c2cccc(OCc3ccccc3)c2)C[C@@H]2CC[C@H]1N2C(=O)NCc1ccc(Cl)cc1,/,.,8.3µM,?,/,?
OC(c1ccc(F)c(F)c1)c1nc(-c2cc(F)cc(F)c2)cs1 (stereo unspecified),/,.,/,/,/,/
CCCn1c2ccc(C)cc2c2nnc(SCCN3CCOCC3)nc21,.,.,.,.,.,?
Cc1ccc(OCCOc2cccc(C=C3C(=O)NC(=O)NC3=O)c2)c(C)c1,110,.,.,.,110,.
Cc1nn(CC(=O)OCC(=O)Nc2ccccc2[N+](=O)[O-])c(C)c1[N+](=O)[O-],.,.,.,.,.,.
Cn1c(N)c(C(=O)CSc2nnc(NC3CCCCC3)s2)c(=O)n(C)c1=O,/,.,?,1.31µM,/,.
CCCn1nc2cc(C(=O)NCC34CC5CC(CC(C5)C3)C4)ccc2c1OCC,.,.,12µM,?,.,?
C[N+](C)(C)CCN1CCc2ccccc21,/,.,/,/,/,/
COc1ccc(-[n+]2c(C)cc(/C=C3\Sc4ccccc4N3C)cc2C)cc1,62,.,0.74µM,?,.,1.1µM
CCc1ccc2nc(NC(=O)c3ccc(N4C(=O)CCC4=O)cc3)sc2c1,38,.,.,.,22,?
Cn1c(N)c(C(=O)CSc2ccccn2)c(=O)n(C)c1=O,47.4,.,.,.,.,.
CCn1c(C(=O)OC)cc2c1ccn2-c1ccc(F)cc1,112.7,.,.,/,54.0,4.47µM
COCCCNCC(O)COc1ccccc1F (stereo unspecified),.,.,.,.,.,.
Cc1cc(C)c(NC(=O)CN(C)C(C)C(=O)N2CCc3ccccc32)c(C)c1 (stereo unspecified),/,.,?,?,/,?
N/C(=N\OC(=O)CCCc1ccccc1)c1ccc(Br)cc1,.,.,.,.,.,.
Cc1cc([N+](=O)[O-])cc2c1NC(=O)C2(O)N1CCCCCC1 (stereo unspecified),.,.,.,10.4µM,.,.
COc1ccc(S(=O)(=O)N2CCCCC2)cc1NC(=O)CCC(=O)N1CCC(c2ccccc2)=N1,/,.,/,/,/,.
CN(CC(=O)O/N=C(\N)c1ccccn1)S(=O)(=O)c1ccccc1,44,.,.,.,.,.
CCS(=O)(=O)Nc1cc(OC)c(OC)cc1Cc1nccc2cc(OC)c(OC)cc12,.,.,.,.,.,.
CCCC#CCN1CCN(C23CC4CC(CC(C4)C2)C3)CC1,.,.,.,.,.,.
Cc1ccccc1-n1c(SCC(=O)NCc2cccs2)nc2ccccc2c1=O,.,.,.,?,.,?
O=C(COC(=O)[C@@H]1CC(O)CN1S(=O)(=O)c1ccc(Cl)cc1)NC(=O)NCc1ccccc1 (stereo partly specified),/,.,.,.,/,.
Cc1ccc(C(=O)Nc2cccc(C(=O)NC3CCCCC3)c2)cc1,/,.,/,/,/,?
CC(=O)N/N=c1\sc2ccccc2n1C,.,.,.,?,.,.
Cc1ccc(NS(=O)(=O)c2cccc3nsnc23)cc1,.,.,?,.,.,.
